Measurements published in PubChem BioAssay (Tox21).
Inconclusive results are not listed. A number with no mark means an inactive call. The source made the active and inactive calls. Calls follow the shape of the dose curve; as a rule, active = well fitted cell-killing curve with a large enough effect in the repeat runs; inconclusive = weak or mixed curves, or effect the other way; inactive = flat fitted curve, though single readings scatter.

Assay: qHTS assay to identify small molecule agonists of the androgen receptor (AR) signaling pathway in the presence of an antagonist - cell viability counter screen (AID 1259379); also: nearly all actives have a fitted effect of over 25% in size
Conditions: MDA-kb2 viability, CellTiter-Fluor, 16 h; series mostly up to 92.4 µM; activity change, negative = cytotoxicity: at the top concentration
Excerpt: National Center for Advancing Translational Sciences [NCATS]
NIH Chemical Genomics Center [NCGC]
U.S. Environmental Protection Agency [EPA]
National Institutes of Environmental Health Sciences [NIEHS]
National Toxicology Program [NTP]
U.S. Food and Drug Administration [FDA]
Androgen receptor (AR) is an important member of nuclear receptor family. Its signaling plays a critical role in AR-dependent prostate cancer and other androgen related diseases. Considerable attention has been given in the past decades to develop methods to study and screen for the environmental chemicals that have the potential to interfere with metabolic homeostasis, reproduction, developmental and behavioral functions. Therefore AR binding assay for screening against androgen agonists and antagonists can be used to identify potential endocrine disruptors.
MDA-kb2 cells (from ATCC, deposited by Wilson et al.) are human breast carcinoma cells that were stably transfected with a luciferase reporter gene under control of the MMTV promoter that contains response elements for both androgen receptor (AR) and glucocorticoid receptor (GR). This particular screening for measuring luciferase reporter gene activity using MDA-kb2 cells against Tox21 10K library compounds is a confirmation study on agonist mode screening in the presence of AR-antagonist compound (Nilutamide) at 3.0uM final concentration. The cytotoxicity of the compounds was tested in parallel by measuring the cell viability using CellTiter-Fluor assay system (Promega, Madison, WI) in the same wells.
Tox21 Assay Protocol Summary:
MDA-kb2 cells (cells cultured without CO2) were dispensed at 3,000 cells/well in 4uL of culture medium into white wall/solid-bottom 1536-well plates (Corning Life Sciences, Corning, NY) using a Multidrop Combi (Thermo Fisher Scientific Inc., Waltham, MA) dispenser. The assay plates were incubated at 37C and 0% CO2 for 5hr. One uL of 3.0uM (final concentration) Nilutamide or assay buffer was added using two separate tips of Flying Reagent Dispenser (FRD, Aurora Discovery, San Diego, CA). Then 23nL of compounds dissolved in DMSO at 15 concentrations and positive controls were transferred to the assay plates using a Pintool station (Wako, San Diego, CA). The assay plates were incubated at 37C and 0% CO2 for 16 hr. After 15hr incubation at 37C, 1uL/well CellTiter-Fluor reagent (Promega Corporation) was added to each well of the assay plates using FRD. After 1hr incubation at 37C and 0% CO2, the fluorescence signal was measured using a ViewLux plate reader (PerkinElmer, Shelton, CT).
% is scaled to controls: 0 for no effect and ±100 for the full control effect; potency is read from the fitted curve at half-maximal effect.

| SMILES | activity change, negative = cytotoxicity | Potency |
| --- | --- | --- |
| CC(C)CC=O | 0.85% |  |
| COc1ccc2[nH]c(S(=O)Cc3ncc(C)c(OC)c3C)nc2n1 (stereo not given) | 1.82% [at 42.5 µM] |  |
| O=C1Nc2cc(Cl)ccc2Oc2ccccc21 | -2.61% [at 42.5 µM] |  |
| ClC(Cl)(Cl)c1ccc(C(Cl)(Cl)Cl)cc1 | 2.66% |  |
| CCCCCCCCCC=O | 0.691% |  |
| CC(=O)OCCc1ccccc1 | 1.78% |  |
| CC1CCc2cc(F)cc3c(=O)c(C(=O)O)cn1c23 (stereo not given) | 1% [at 42.5 µM] |  |
| Cn1c(=O)c2c(ncn2CC(O)CO)n(C)c1=O (stereo not given) | 3.25% [at 42.5 µM] |  |
| CC(=O)OC/C=C/c1ccccc1 | -0.738% |  |
| COC(=O)CSc1cc(N=c2sc(=O)n3n2CCCC3)c(F)cc1Cl | 0.487% |  |
| CC(CN)CCCN (stereo not given) | 0.366% |  |
| O=CNc1ccccc1 | -3.93% |  |
| O=C(O)/C=C/c1cnc[nH]1 | 2.02% |  |
| Cc1ccc(C(=O)C(C)CN2CCCCC2)cc1 (stereo not given) | -8.13% [at 42.5 µM] |  |
| O=C(O)COC(=O)Cc1ccccc1Nc1c(Cl)cccc1Cl | -2.87% [at 42.5 µM] |  |
| CN1CCC[C@@H]1c1cccnc1 | 1.99% [at 42.5 µM] |  |
| O=C(NN1CCCC1)NS(=O)(=O)c1ccc(Cl)cc1 | 3.08% [at 42.5 µM] |  |
| OCCC1CCCCN1 (stereo not given) | -1.45% |  |
| CCCCCCCCC(CO)CCCCCC (stereo not given) | 2.03% |  |
| O=C(/C=C/c1ccc(O)c(O)c1)O[C@@H]1C[C@](O)(C(=O)O)C[C@@H](O)[C@H]1O | -2.79% |  |

| SMILES | activity change, negative = cytotoxicity | Potency |
| --- | --- | --- |
| CC(C)NCC(O)c1cc(O)cc(O)c1 (stereo not given) | 4.95% [at 42.5 µM] |  |
| NC[C@H]1O[C@H](O[C@H]2[C@H](O)[C@@H](O[C@H]3O[C@H](CO)[C@@H](O)[C@H](N)[C@H]3O)[C@H](N)C[C@@H]2N)[C@H](O)[C@@H](O)[C@@H]1O | 1.81% [at 8.39 µM] |  |
| CN(C)CCCNCCCN | -0.368% |  |
| CC(C)(C)C1CCCCC1O (stereo not given) | 0.376% |  |
| C=CC(C)(CCC=C(C)C)OC(=O)c1ccccc1 (stereo not given) | 1.82% |  |
| S=C(S)NCCNC(=S)S | -1.95% |  |
| CN(c1nccc(=O)[nH]1)C1CCN(c2nc3ccccc3n2Cc2ccc(F)cc2)CC1 | -0.176% [at 42.5 µM] |  |
| C[C@H](CCC(=O)O)[C@H]1CC[C@H]2[C@@H]3[C@H](O)C[C@@H]4C[C@H](O)CC[C@]4(C)[C@H]3CC[C@]12C | -2.02% |  |
| CC(C)CCCCCCOC(=O)c1ccc(C(=O)OCCCCCCC(C)C)c(C(=O)OCCCCCCC(C)C)c1 | -0.251% |  |
| CCOC(=O)CC(C)C | -2.14% |  |
| CCOC(=S)SSC(=S)OCC | -0.739% |  |
| CCCCOC(=O)/C=C\C(=O)OCCCC | -1.15% |  |
| CCN1CCC[C@H]1CNC(=O)c1c(OC)ccc(Br)c1OC | 0.971% [at 42.5 µM] |  |
| Oc1ccc(Sc2ccc(O)cc2)cc1 | -1.33% |  |
| COCCCCCCCCOCCC[Si](C)(O[Si](C)(C)C)O[Si](C)(C)C |  | 17.2 µM (active) |
| CCCc1ccccc1 | 1.06% |  |
| CCCCC(CC)COCCCN (stereo not given) | -6.82% |  |
| CCOc1ccc(NC(=O)CC(C)=O)cc1 | 0.472% |  |
| CC(=O)N(CC(=O)N(C)C)c1ccccc1 | -1.53% [at 42.5 µM] |  |
| CCCCOc1cc(C(=O)OCCN(CC)CC)ccc1N | -1.24% [at 42.5 µM] |  |
